# The supplement of paper PMC8728848
# The entries come from a sample that favours the strongest signals as a whole.
# Legend:
# Assay in all cases: glycan array binding signal (z-score within array); higher = stronger binding
# Settings in all cases: glycan notation: IUPAC condensed, linker removed
# [1] = molecular target: Neu5Ac(a2-6)Gal(b1-4)GlcNAc(b1-2)Man(a1-6)[Gal(b1-4)GlcNAc(b1-2)Man(a1-3)]Man(b1-4)GlcNAc(b1-4)GlcNAc
# In short: (§1)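 Glycan array data were curated from 3228 arrays in the Consortium for Functional Glycomics database and kept only where the protein sequence was available. Glycan names were converted to IUPAC-condensed notation, and columns mapping to the same glycan were averaged. The binding signal is a within-array Z-score, averaged across arrays of the same protein sequence at different concentrations or buffers and across linkers. Negative Z-scores can be read as non-binding.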
# [2] = molecular target: Neu5Ac(a2-6)Gal(b1-4)GlcNAc(b1-3)Gal(b1-4)[Fuc(a1-3)]GlcNAc(b1-3)Gal(b1-4)[Fuc(a1-3)]GlcNAc
# In short: as §1
# [3] = molecular target: Neu5Gc(a2-6)Gal(b1-4)GlcNAc
# In short: as §1
binder,measurement,setting,value
"SRS2 (Toxoplasma gondii), O15695 (protein) MATRASLARQKTGAACLAVLTASPSVVAAKPWKRWVGVSVILASAFAVGVSAGPPYRYEPEKFTCRPKKGILSQWVSLLYQVQHNITFACEEATPVPTTLISEEHGLMVCAENMTPEECEANPAPLSAFLPGATKEWVTGDSVLTGLKISVPESQYPANAKSFRVGCRHNTKTGNTCMLTIHVEPRDPAVERQEARCSYTENSTLPKIFVTKDSNTMTLACGPHGAPMPESYTENYCSTPDTCDEKPFTSVIPGYLSKWFFGDPKSPLGARVRIPPEQIPSSPQINYFGCTGPTEGEGPKYNCTVPVPLGGGDPSEGSRPGGGSGGGKRGGGQGGGGSLAGFDFRQGSARHSLPSRMALSASALLAMTALAY",glycan array binding signal (z-score),[1],-0.203
same,glycan array binding signal (z-score),[2],0.576
same,glycan array binding signal (z-score),[3],-0.03
